An excerpt weighted towards active compounds, which were near 7.3% of everything screened.
FLuc modulator: qHTS profiling assay for firefly luciferase inhibitor/activator using purifed enzyme and Km concentrations of substrates (counterscreen for miR-21 project) | Luciferin 4-monooxygenase (Photinus pyralis), P08659 | purified FLuc, Km substrates, luminescence inhibition | Potency, µM (highest dose often 57.5 µM), for inactives: at the highest dose activity change, negative = inhibition, actives largely listed as inhibitors | 360,000 compounds, 6.9% hits;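 further: plate controls were vehicle for no effect and reference inhibitor for full effect; nearly all actives have a fitted effect of over 55% in size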
Target sequence (P08659 whole entry, looked up): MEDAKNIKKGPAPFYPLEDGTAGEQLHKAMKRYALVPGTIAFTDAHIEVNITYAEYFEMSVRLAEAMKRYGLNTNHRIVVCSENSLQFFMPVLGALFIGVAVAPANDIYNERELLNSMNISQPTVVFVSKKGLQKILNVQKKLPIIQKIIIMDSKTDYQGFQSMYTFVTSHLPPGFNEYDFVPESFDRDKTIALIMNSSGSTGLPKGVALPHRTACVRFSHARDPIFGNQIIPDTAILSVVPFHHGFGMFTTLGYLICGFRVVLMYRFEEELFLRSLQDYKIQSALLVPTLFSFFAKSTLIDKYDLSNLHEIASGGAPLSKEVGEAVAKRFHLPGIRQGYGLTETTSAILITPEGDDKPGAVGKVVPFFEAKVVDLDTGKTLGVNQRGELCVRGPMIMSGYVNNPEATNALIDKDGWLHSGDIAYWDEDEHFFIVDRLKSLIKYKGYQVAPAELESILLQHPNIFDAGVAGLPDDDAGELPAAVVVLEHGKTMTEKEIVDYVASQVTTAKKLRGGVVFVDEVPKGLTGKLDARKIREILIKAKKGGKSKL
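Biochemical qHTS of compounds, final roughly 60 µM downward over six points, against 10 nM purified firefly luciferase using Km concentrations of substrates (10 uM D-luciferin, 10 uM ATP) in Tris acetate pH 7.5 buffer; luminescence output.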
NPC1 promoter act: qHTS Assay for NPC1 Promoter Activators; Huh7 NPC1 promoter luciferase reporter, 24 h; Potency, µM (highest dose often 9.22 µM), for the others: top-dose activation, most hits filed as activators; 320,000 compounds, 2.4% hits; AID 485313, 2010; further: % of control where 0% means no effect; nearly all actives have a fitted effect of over 60% in size
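Luciferase expression driven by the NPC1 promoter was measured in stably transfected Huh7 cells after a 24 h compound incubation, using a luciferase reagent and a luminescence read.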
ELG1 genotox: qHTS screen for small molecules that induce genotoxicity in human embryonic kidney (HEK293T) cells expressing luciferase-tagged ELG1 | 330,000 compounds, 1.3% hits | HEK293T ELG1-luciferase reporter, luminescence, 16 h | Potency, µM (titrated, usually from 46 µM), inactives show at the top dose activity change, positive = activation, actives largely listed as activators; further: % of control where 0% means no effect; nearly all actives have a fitted effect of over 60% in size
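Genotoxicity was scored as increased ELG1-luciferase reporter signal, measured by ONE-Glo luminescence (30 min, room temperature). Compound or vehicle exposure of the HEK293T reporter cells lasted 16 hr at 37°C.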
SMN2 splice enh: qHTS Assay for Enhancers of SMN2 Splice Variant Expression. HEK293 SMN2-luciferase splicing reporter, luminescence, 30-36 h. Potency, µM (highest dose often 46.1 µM), without a hit: at the highest dose activity change, positive = activation, hits mostly activators. 210,000 compounds, 2.8% hits; further: % of control where 0% means no effect; nearly all actives have a fitted effect of over 55% in size
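qHTS luciferase splicing reporter: luminescence rises when SMN2 exon 7 is included in transfected HEK293 cells. Compound exposure lasted 30-36 h at 37C, with 4.5 mM final sodium butyrate as control, followed by a ONE-Glo read.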
KinaseGlo FLuc: Counterscreen for Luciferase (Kinase-Glo TM) Inhibition. Luciferin 4-monooxygenase (Photuris pensylvanica), Q27757. 200,000 compounds, 0.28% hits. Kinase-Glo luciferase, ATP luminescence, 8 min. Potency, µM (highest dose often 38.3 µM), for the others: at the top dose activity change, negative = inhibition, actives largely listed as inhibitors; further: on the % scale 0 is the no-effect control and ±100 the full control effect; nearly all actives have a fitted effect of over 60% in size
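Substrate mix (final 50 mM imidazole pH 7.2, 50 mM KCl, 7 mM MgCl2, 10 uM ATP, 0.01% Tween 20, 0.05% BSA) plus pin-tool compound, then Kinase-Glo detection mix; 8 min ambient, luminescence read.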
Rab9 promoter act: qHTS Assay for Rab9 Promoter Activators. AID 485297, 2010. Huh7 Rab9 promoter-luciferase reporter, luminescence, 24 h. Potency, µM (top dose mostly 9.22 µM), inactives show top-dose activation, negative = inhibition, actives largely listed as activators. 320,000 compounds, 2.8% hits; further: % of control where 0% means no effect; nearly all actives have a fitted effect of over 60% in size
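Cell-based reporter: Huh7 stable for Rab9 promoter-driven luciferase, plated in reduced-serum medium with 10% FBS at 1500 cells/well, compound-treated 24 h at 37 °C, luminescence read after 10 min reagent.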
The depositor's hits bear a star; ? = inconclusive; . = no result shown; [ ] = another dose, or the depositor's remark. The call rests on the fitted dose curve; in most records, active means well fitted curve in the direction sought with a large enough effect; inconclusive means small, poorly fitted or top-dose-only effect, or another doubt; inactive means no such curve, though single readings can be large; an effect the other way counts as inactive or inconclusive. Potency means the concentration at half of the fitted maximal effect.

SMILES	FLuc modulator	NPC1 promoter act	ELG1 genotox	SMN2 splice enh	KinaseGlo FLuc	Rab9 promoter act
Cc1c(Cl)cccc1Nc1nc(NCCO)c2ccccc2n1	15.1µM*	3.9%	-2.8%	.	.	-4.0%
O=C(Nc1cccnc1)c1cc(-c2ccc(Cl)cc2)on1	1.51µM*	-2.1%	8.9%	18.0%	0.9%	2.2%
CN(Cc1nccs1)C(=O)c1cc(COc2cccc3cnccc23)on1	3.1%	-21.7%	-13.9%	.	.	-26.1%
O=S(=O)(NC1=NCCC1)c1cccc(NC(=S)Nc2ccc(OC(F)F)cc2)c1	.	.	-2.8%	.	.	.
COc1cccc(C(=O)NCCc2csc(-c3ccc(Cl)cc3)n2)c1	21.3µM*	.	.	.	.	.
CCOC(=O)c1ccc(NC(=O)CSc2c(C(C)C)cnc3c2c(=O)n(C)c(=O)n3C)cc1	-8.6%	.	.	.	.	.
COc1ccc(-c2cn(Cc3cccc(OC)c3)nn2)cc1	?	20.7%	-0.6%	.	.	5.7%
CN(C)c1ccc(C(=O)OCC(=O)NCCCc2ccccc2)cc1	-14.3%	-4.4%	1.5%	.	.	-1.5%[1.84 µM]
CCOC(=O)C1CCCN(C(=O)CCS(=O)(=O)c2cc3c(cc2Cl)NC(=O)CO3)C1 (stereo unspecified)	-12.9%	.	.	.	.	.
Cc1ccc(-n2ncc(N(C)C)c(Cl)c2=O)cc1	5.36µM*	0.398µM*	?	?	-15.7%	1.12µM*
CCOc1ccc(NC(=O)c2nnn(CC(=O)Nc3ccccc3OC)c2N)cc1	2.69µM*	18.0%	5.6%	-1.3%	-2.1%	19.3%
CCN1CCc2nc3sc(C(=O)c4ccccc4)c(N)c3cc2C1	9.53µM*	.	.	-11.7%	.	.
NC(=O)C1CCN(c2ncnc3c(-c4ccccc4)nsc23)CC1	10.7µM*	3.55µM*	12.8%	11.5%	2.6%	3.55µM*
Cc1cccc(NC(=O)Nc2ccc3c(c2)N(C)C(=O)CS3)n1	?	14.0%	?	4.2%	-0.7%	0.1%
COc1ccc(-c2csc(Nc3ccccn3)n2)cc1OC	6.75µM*	1.78µM*	2.31µM*	.	.	2µM*
Cc1c(C(=O)N2CCCC(C(F)(F)F)C2)oc2ccccc12 (stereo unspecified)	?	0.0%	2.5%	.	.	3.3%
COc1ccc2c(c1)CC/C(=C\c1ccc(C)o1)C2=O	2.39µM*	2.51µM*	?	.	.	2.82µM*
O=C1c2ccccc2C(=O)N1CCSC(=S)N1CCOCC1	12µM*	?	?	?	0.7%	?
O=C(Nc1ccc(F)cc1)C1CCN(c2nc3ccccc3nc2C(F)(F)F)CC1	5.9%	.	.	.	.	.
Cc1c(NC(=O)Nc2cccs2)cccc1[N+](=O)[O-]	-16.7%	-24.7%	-9.5%	-34.0%	0.4%	-9.3%
O=C(CCCN1C(=O)c2cccc3cccc(c23)C1=O)NC1CCS(=O)(=O)C1 (stereo unspecified)	4.78µM*	0.9%	-9.3%	.	-0.7%	2.7%
Cc1ccc2c(=O)cc(C(=O)Nc3c(C(=O)c4ccc(F)cc4)oc4ccccc34)oc2c1C	-3.7%	.	.	9.5%	.	.
Cc1ccc(OCC(=O)Nc2ccc3nc(SCC(=O)N(C)c4ccccc4)sc3c2)cc1	-9.7%	.	.	.	.	.
CCCc1ccc2oc(C(=O)N3CCC[C@H]3CO)c(C)c2c1	10.7µM*	6.31µM*	?	.	.	3.16µM*
COc1ccc(N=C(NN)c2ccc3ccccc3n2)cc1	6.75µM*	17.0%	?	-1.2%	-0.7%	21.6%
O=C1CN(c2nc(-c3cccnc3)nc3scc(-c4ccccc4)c23)CCN1	?	0.4%	0.6%	27.0%	-2.5%	-0.4%

Assay outcomes as filed in PubChem BioAssay.
